G9a inh: blocks human histone lysine methyltransferase G9a | G9a H3K9 monomethylation, AlphaScreen, 2 h | Q96KQ7 | actives 8.8% (n = 350,000) | Potency, µM (highest dose often 102 µM), without a hit: top-dose activity, negative = inhibition, actives largely listed as inhibitors; note: potency is the fitted concentration of half-maximal effect; % is set by controls: 0 for no effect and ±100 for the full control effect; nearly all actives have a fitted effect of over 75% in size
Target sequence (Q96KQ7 913-1193 limits assumed): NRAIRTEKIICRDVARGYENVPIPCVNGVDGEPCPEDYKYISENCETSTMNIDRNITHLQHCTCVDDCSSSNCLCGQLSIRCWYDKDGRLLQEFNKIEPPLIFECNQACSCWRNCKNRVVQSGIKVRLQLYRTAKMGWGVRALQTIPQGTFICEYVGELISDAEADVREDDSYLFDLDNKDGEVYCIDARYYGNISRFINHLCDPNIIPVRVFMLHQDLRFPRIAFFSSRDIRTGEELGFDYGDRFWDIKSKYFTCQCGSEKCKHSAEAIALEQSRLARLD
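Readings reflect AlphaScreen signal from monomethyl-H3K9 antibody detection. HMT at 20 nM; substrate b-H3K9 500 nM; cofactor SAM 20 uM; 2 h RT reaction; compounds tested as titrations in qHTS with 15 min preincubation.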
BAZ2B inh: inhibitors of human BAZ2B bromodomain | Q9UIF8 | AlphaScreen BAZ2B-H3K14Ac peptide displacement | Potency, µM (top dose mostly 114 µM), without a hit: at the highest dose activity change, negative = inhibition, hits mostly inhibitors | actives 4.4% (n = 360,000) | AID 504333; note: potency is the fitted concentration of half-maximal effect; % is set by controls: 0 for no effect and ±100 for the full control effect; nearly all actives have a fitted effect of over 60% in size
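BAZ2B 50 nM plus b-H3(5-23)K14Ac 50 nM, PBS pH 7.4/0.01% Tween-20, 30 min RT; compound added (max 110 uM), 30 min RT; streptavidin donor/Ni-chelate acceptor beads 10 ug/mL final, 20 min dark; AlphaScreen read.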
CtBP-E1A blk: blocks the CtBP interaction with E1A; AlphaScreen GST-E1A/His-CtBP binding, 1536-well; active compounds read low; activity change, % (no concentration beside the values); actives 0.49% (n = 340,000); AID 651724; in the data active = activity change below about -65%; inconclusive = mostly about -30% to -63%; note: % is set by controls: 0 for no effect and ±100 for the full control effect
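Homogeneous bead-based format: GST-tagged E1A captured on glutathione donor beads, His-tagged CtBP on nickel acceptor beads; compounds precede bead addition by 2 h at 37 °C.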
Six1-Eya2 inh: inhibitors of human Six1/Eya2 interaction | AlphaScreen GST-Six1/His-Eya2 binding, biochemical; active compounds read low | Q15475+O00167 | actives 0.56% (n = 360,000) | AID 651725 | activity change, % (concentration not given with the values); in the data active = activity change below about -65%; inconclusive = mostly about -30% to -63%; note: % is set by controls: 0 for no effect and ±100 for the full control effect
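AlphaScreen luminescence read after one hour at 37 °C in darkness. Pin-transferred compounds met GST-Six1 and His-Eya2 protein (5X stock 250 nM/500 nM) plus glutathione donor and Ni-chelate acceptor beads (5X, 50 ug/mL).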
HP1b binding inh: HP1-beta chromodomain-methylated histone interaction inhibition; AlphaScreen HP1-beta / biotin-H3K9me3 peptide binding; actives 0.56% (n = 390,000); AID 540317; Potency, µM (series often up to 114 µM), without a hit: at the top dose activity change, negative = inhibition, hits mostly inhibitors; note: potency is the fitted concentration of half-maximal effect; nearly all actives have a fitted effect of over 70% in size
Target sequence (P83916 whole entry, looked up): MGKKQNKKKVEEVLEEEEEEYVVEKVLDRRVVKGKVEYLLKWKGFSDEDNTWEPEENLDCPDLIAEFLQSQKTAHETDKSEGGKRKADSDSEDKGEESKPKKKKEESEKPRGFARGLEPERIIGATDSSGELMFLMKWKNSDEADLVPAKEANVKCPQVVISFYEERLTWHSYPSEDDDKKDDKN
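AlphaScreen: HP1-beta (50 nM) preformed 30 min with biotin-H3(1-18)K9me3 peptide (50 nM) in PBS pH 7.4, 0.01% Tween-20. Compound added for 30 min at RT, then streptavidin donor/nickel chelate acceptor beads (10 ug/mL) for 30 min.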
JMJD2A Tudor: JMJD2A Tudor domain (human) inhibition; Potency, µM (titrated, usually from 114 µM), inactives show top-dose activity change, negative = inhibition, usual class: inhibitors; AlphaScreen JMJD2A-Tudor / H3K4me3 peptide binding; O75164; actives 4.4% (n = 390,000); note: potency is the fitted concentration of half-maximal effect; % is set by controls: 0 for no effect and ±100 for the full control effect; nearly all actives have a fitted effect of over 50% in size
Active calls of the source: *; ? = inconclusive; / = no result shown; ! = not confirmed by another sample; [ ] = another dose, or the depositor's remark. Sampled rows, rich in hits. Any-hit rate of the full collection: about 10%. Unless noted, calls come from the whole dose curve; as a rule, active = well fitted inhibition curve with a large enough effect; inconclusive = small, poorly fitted or top-dose-only effect; inactive = no such curve, though single readings can be large or run the other way.

SMILES	G9a inh	BAZ2B inh	CtBP-E1A blk	Six1-Eya2 inh	HP1b binding inh	JMJD2A Tudor
Cc1ccc(S(=O)(=O)N(C)/N=C/c2ccc(N(C)C)cc2)cc1	18µM*	25µM*	-11	-14	40µM*	22µM*
COc1cc2c(cc1OC)C1=C(C#N)CCC(=NC(=O)c3ccc(Cl)cc3)N1CC2	101%[59 µM]	-7%	2	-1	40%	-1%
O=S(=O)(c1ccc(NC(=S)NCc2ccco2)cc1)N1CCCCC1	56µM*	-38%	-8	-18	-7%	-31%
O=C(O)Cc1nnc(-c2cc3ccccc3[nH]2)s1	/	/	/	/	/	-34%
C=CCN1C(=O)/C(=C2/Sc3ccccc3N2CCCS(=O)(=O)O)SC1=S	40µM*	?	-21	?	?	6%[11.4 µM]
FC(F)Oc1ccc(NC(=S)NC23CC4CC(CC(C4)C2)C3)cc1	-10%	?	-7	0	17%	-16%
N#CC1=C(N)Nc2nc3ccccc3n2C1c1ccc(Cl)cc1 (stereo unspecified)	0.63µM*	0%	5	4	23%	-15%
O=C(NC(=S)Nc1cccc(S(=O)(=O)NC2=NCCC2)c1)c1cc(-c2ccco2)nc2ccccc12	40µM*	?	?	?	?	-36%
Cc1oc2ccc(O)c(CN3CCCC(C)C3)c2c1C(=O)Nc1ccccc1 (stereo unspecified)	5%[59 µM]	-11%	/	/	32%	-16%
CCOC(=O)c1c(NC(=O)CSc2nnc(N)s2)sc(C)c1-c1ccc(C)cc1	40µM*	-11%	-1	-13	9%	?
COc1ccc2c(c1OC)C(=O)OC2Nc1nc(-c2cccc([N+](=O)[O-])c2)cs1 (stereo unspecified)	-33%	?	-16	-16	-9%	?
COc1cccc(N2CC(O)Cn3c2nc2c3c(=O)n(CCCc3ccccc3)c(=O)n2C)c1 (stereo unspecified)	-28%[59 µM]	?	-9	-9	5%	-21%
O=S(=O)(Nc1cccc2cccnc12)C1CC1	/	/	/	/	-14%	50µM*
CCCOC(=O)C1=C(C)NC2=C(C(=O)C(C(=O)OC)C(C)C2)C1c1ccc(N(CC)CC)cc1 (stereo unspecified)	3.5µM*	?	-10	-22	-6%	-32%[57.1 µM]
O=C(/C=C/c1ccc([N+](=O)[O-])cc1)Nc1cccc(C(=O)Nc2ccccc2C(=O)O)c1	45µM*	?	/	0	?	?
Cc1ccccc1CN1CCCN(CC(=O)Nc2ccc3c(c2)OCCO3)S1(=O)=O	5%[59 µM]	-20%	/	/	-3%	-19%
Cc1cc2c(s1)c1cnn(Cc3c(F)ccc(F)c3Cl)c(=O)c1n2C	/	/	/	/	/	-29%
C[C@H](N)CCP(=O)(O)O	39%[59 µM]	/	/	/	/	/
CCOc1ccc(NS(=O)(=O)c2cccc(C(=O)N3CCN(C/C=C/c4ccccc4)CC3)c2)cc1	/	/	12	-25	0%	?
COc1ccc(-c2ccc(-c3nc4ccc(C)cn4c3NC3CCCCC3)cc2OC)cc1	0%[2.33 µM]	45µM*	0	-15	-16%	40µM*
Cc1cc(C)nc(SCC(=O)Nc2ccc(S(=O)(=O)Nc3ncccn3)cc2)n1	/	-15%	4	4	24%	3%
COc1ccc(/C=N/n2c(C)nnc2C)c(OC)c1OC	22%[59 µM]	12%	1	4	35%	-8%
C#CCOc1ccc(/C=C2/C(=O)ON=C2C)cc1Cl	35µM*	-4%	8	-2	-5%	13µM*
CCOC(=O)Cn1c(=O)n(C2CCCCC2)c2nc(-c3ccc(OCC)cc3)nc(C(N)=O)c21	6%[59 µM]	-4%	/	/	25%[57 µM]	-25%
O=C(O)C(Cc1ccnc2ccccc12)=NO	/	/	7	-2	25%	3.2µM*
SMILES	G9a inh	BAZ2B inh	CtBP-E1A blk	Six1-Eya2 inh	HP1b binding inh	JMJD2A Tudor
COCc1cc(N2CCCCC2)nc(-c2ccccc2)n1	83%	50%	16	10	18%	20µM*
COCCCNC1=C(C#N)C(=O)NC(c2cccc([N+](=O)[O-])c2)S1 (stereo unspecified)	/	/	0	11	/	/
Cc1ccc(SSc2cc(C)ccc2N)c(N)c1	?	50µM*	?	?	14µM*	7.9µM*
Cc1ccc(S(=O)(=O)NCC(=O)OCC(=O)NCc2ccc3c(c2)OCO3)cc1	56µM*	12%	1	4	-3%	-16%
COc1ccc(NC(=S)NCCc2c(C)[nH]c3ccc(OC)cc23)cc1	50µM*	/	-24	-22	-23%	?
CCOC(=O)N1CCN(C(=O)c2cn(CC)c3cc(N4CCN(C)CC4)c(F)cc3c2=O)CC1	14µM*	-26%	/	/	/	/
COc1ccc(OC)c(NC(=O)CCc2c(C)nc3c(c(C)nn3C(C)(C)C)c2C)c1	-3%[59 µM]	-27%	/	/	16%	-26%
Cc1cc(C)c(C)c(OCCN2CCOCC2)c1	79µM*	-24%	-5	1	27%	3%
CS(=O)(=O)Nc1ccc([N+](=O)[O-])cc1Oc1ccccc1	32µM*!	-26%	3	0	43%	-16%
COC(=O)c1cc(C)sc1NC(=S)N1CCN(CCc2ccccc2)CC1	?	?	1	2	-11%	-28%
CCN(CC)c1ccc2c(-c3ccc(S(=O)(=O)O)cc3S(=O)(=O)[O-])c3ccc(=[N+](CC)CC)cc-3oc2c1	40µM*	7.9µM*	?	-67*	45µM*	?
O=C(NC(NNc1ccc([N+](=O)[O-])cc1)(C(F)(F)F)C(F)(F)F)c1ccc(F)cc1	13µM*	?	1	-15	?	?
COc1ccc(Cl)cc1S(=O)(=O)n1ccnc1C(C)C	50µM*	1%	7	1	46%	-26%
O=C(CCl)Nc1ccc(N=Nc2ccccc2)cc1	?	40µM*	/	-8	1%	?
COc1cccc(Cn2c(=O)c(-c3ccc(F)cc3)nc3cnc(OC)nc32)c1	-2%[0.501 µM]	/	/	/	/	/
Cc1ccc(CCc2nnc(SCC(=O)Nc3ccccc3Cl)n2-c2ccccc2)o1	28µM*	?	0	-20	-4%	-33%
O=C(CCl)Nc1ccc(-c2ccccc2)cc1	0%	3%	/	0	72%	-11%
COC(=O)c1cccc(NC(=O)c2nn(C)c(=O)c3ccccc23)c1	-65%	-3%	-85*	-83*	25%	-18%

Bioassay records from PubChem BioAssay.
